Compound activity (PubChem)
HTT aggregate: qHTS Multiplex Assay to Identify Dual Action Probes in a Cell Model of Huntington: Aggregate Formation (GFP). PC12 HttQ103-GFP aggregates, Acumen cytometry, 40 h. Potency, µM (titrated, usually from 46.1 µM), for the others: top-dose activity change, negative = inhibition, most hits filed as inhibitors. 220,000 tested, 1.1% active. AID 1688, 2009; further: potency means the concentration at half of the fitted maximal effect; on the % scale 0 is the no-effect control and ±100 the full control effect; nearly all actives have a fitted effect of over 60% in size
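Compounds (qHTS titration) were added to PC12 cells expressing an ecdysone-driven HTT exon 1 Q103–GFP fusion after induction with 100 nM tebufenozide. Aggregate formation was measured as GFP objects in cell lysates.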
PNC assembly inh: High Content Assay for Compounds that inhibit the Assembly of the Perinucleolar Compartment. activity change (PNC), negative = inhibition, % at 10 µM. 140,000 tested, 3.1% active. PC3M PTB-GFP, PNC prevalence imaging, 16 h; stronger effect = lower value. AID 2417, 2010;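 active means readout at or below -70, meaning at least 70% loss of cells showing the perinucleolar compartment, a nuclear body marking cancer cells; inconclusive means readout between -30 and a set limit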;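 further: plate controls were DMSO wells for no effect and camptothecin positive control wells for full effect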
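Compounds are pinned in duplicate onto adhered PC3M cells stably expressing GFP-tagged PTB and incubated 16 h at 37 C. Cells are then fixed, nuclei stained with Hoechst, and PNC-positive cells counted.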
HTT ATP protect: qHTS Multiplex Assay to Identify Dual Action Probes in a Cell Model of Huntington: Cytoprotection (ATP). 230,000 tested, 0.14% active. Potency, µM (series often up to 56.4 µM), inactives show cytoprotection (ATP increase), usual class: activators. PC12 HTT-Q103 induced, cytoprotection, ATP luminescence, 40 h. AID 1471, 2008; further: potency means the concentration at half of the fitted maximal effect; % of control where 0% means no effect; nearly all actives have a fitted effect of over 45% in size
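Compounds were screened for protection of PC12 cells against cell death after tebufenozide induction (100 nM final) of mutant Huntingtin exon 1 (Q103) fused to GFP.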
An asterisk follows results filed as active; ? = inconclusive; . = not tested or not shown; [ ] = dose if it differs, or a comment. This excerpt belongs to a sample that is enriched for hits. Unless noted, the call rests on the fitted dose curve; in most records, active means well fitted curve in the direction sought with a large enough effect; inconclusive means small, poorly fitted or top-dose-only effect, or another doubt; inactive means no such curve, though single readings can be large; an effect the other way counts as inactive or inconclusive.

SMILES	HTT aggregate	PNC assembly inh	HTT ATP protect
Cc1ccc(N2C(=O)c3ccccc3C2Nc2ccc(S(=O)(=O)N3CCCCC3)cc2)nc1 (configuration not stated)	-19%	-19	-24%
c1ccc(-c2nc(NCc3ccco3)c3ccccc3n2)nc1	18µM*	6	-72%
O=C(c1ccco1)N1CCN(C(=O)C(c2ccccc2)c2ccccc2)CC1	5%	-3	-10%[10 µM]
O=C(NC1CCCC1)C(c1ccncc1)N(C(=O)Cc1cccs1)c1ccccc1 (configuration not stated)	4%[9.22 µM]	.	-5%
COc1ccc(OCCCC(=O)Nc2nncs2)cc1	-13%	-100*	-9%[10 µM]
Cn1c(SCC(=O)Nc2ccc3c(c2)OCCO3)nnc1-c1ccccn1	-18%	-24	-2%
COc1ccc(-c2cc(C(=O)OCC(=O)Nc3cc(C)on3)c3ccccc3n2)cc1OC	12%	26	13%
O=C(NC12CC3CC(CC(C3)C1)C2)N1CCN(c2nc(-c3ccccc3)cs2)CC1	?	33	-78%
CCc1ccc(N2CC(C(=O)Nc3cc(C)ccc3F)CC2=O)cc1 (configuration not stated)	3%	29	0%[10 µM]
CCCCOc1ncnc2c1[nH]c1ccccc12	4µM*	-6	-115%
Cc1cc(C)n(-c2ccc(Oc3ccccc3)c(S(=O)(=O)O)c2)n1	3%	.	-30%
C=CCn1c(=S)[nH]c2sc3c(c2c1=O)CCC3	-9%	-109*	-9%[10 µM]
CCOC(=O)c1c(-c2ccccc2)cn2ccccc12	11%	38	-17%
Brc1ccccc1-c1nnc(-c2cccnc2)o1	-5%	-81*	-31%
Cc1ccc(-n2nnnc2SCC(=O)N2CCc3ccccc3C2)cc1	-25%	-100*	10%[10 µM]
O=C(c1ccc(-c2cccc(Cl)c2Cl)o1)N1CCOCC1	-6%	.	-54%
O=C1C(=O)N(CC(=O)N2CCCC2)c2ccccc21	9%	.	.
O=C(OCc1nc2ccccc2[nH]1)C12CC3CC(CC(C3)C1)C2	11%	66	15%
COc1ccc(CC(=O)N2CCN(c3ccccn3)CC2)cc1OC	-1%	-29	15%
CCC(C(=O)Nc1ccccc1-c1ccccc1)c1ccccc1 (configuration not stated)	13%	1	7%
Cc1ccc(C2C(C#N)=C(N)N(c3cccnc3)C3=C2C(=O)CCC3)s1 (configuration not stated)	26%[9.22 µM]	.	16%[10 µM]
O=C1CN(C(=O)Cn2ncc(Cl)c(Cl)c2=O)c2ccccc2N1	11µM*	.	-159%
COc1cc(NC(=O)c2c(F)c(F)c(F)c(F)c2F)c(OC)cc1Cl	20%	?	7%[0.074 µM]
COc1ccc(C(=O)c2c(O)cc(-c3ccc(OC)cc3)oc2=O)cc1	-4%	-11	17%[10 µM]
O=S(=O)(c1ccc(S(=O)(=O)n2cnc3ccccc32)cc1)N1CCCCCC1	-6%[9.22 µM]	?	2%[10 µM]
SMILES	HTT aggregate	PNC assembly inh	HTT ATP protect
O=C(O)c1cccc(N2C(=O)c3cccnc3C2=O)c1	-6%	-100*	4%[10 µM]
COC(=O)[C@H]1C[C@@H]1[C@H](NS(=O)(=O)c1ccc(-c2ccccc2)cc1)c1ccccc1	.	.	10%
NC(=O)c1ccc(Cl)c2ccccc12	-6%[9.22 µM]	.	-8%[10 µM]
O=C(c1ccc(Cl)nc1)N1CCc2ccccc2C1	-14%	?	6%[10 µM]
O=C(/C=C/c1ccccc1Cl)N(Cc1ccc(Cl)cc1)C1CCS(=O)(=O)C1 (configuration not stated)	-6%	-98*	-3%[10 µM]
COc1ccc(C2NC(=S)NC(C)=C2C(=O)c2ccccc2)cc1OC (configuration not stated)	3%	-86*	32%[10 µM]
COc1ccccc1Cn1c(=O)c2ccccc2n2c(SCc3csc(C)n3)nnc12	-3%	-1	4%
CCOC(=O)Cc1c(C)nc2c(-c3cccc(Br)c3)c[nH]n2c1=O	11µM*	20	-26%
CCN(CC)c1ccc(C2C(C(=O)OC)=C(C)NC(C)=C2C(=O)OC)cc1	31%	-18	4%[10 µM]
O=C(NCC1CCCO1)c1cc2ccccc2[nH]1 (configuration not stated)	-13%	-123*	-30%
COCC(=O)Nc1cc(=O)n(C)c(=O)n1C	-8%	-84*	-1%[10 µM]
CCOC(=O)c1cnc2nc(NCc3ccc(OC)c(OC)c3)[nH]n2c1=O	-10%	2	-11%
CCCCCCCCNc1nc(Cl)nc(NCc2ccco2)n1	-22%	4	0%[10 µM]
COc1cccc(NC(=O)CNC(=O)c2ccc(C)cc2)c1	13%	.	3%[10 µM]
O=C(NCCCN1CCOCC1)c1ccc(Br)cc1	-6%	-27	-12%
Cc1nn(-c2ccccc2)c(C)c1NC(=O)COc1ccc(F)cc1Cl	10%	-102*	.
Cc1ccn2cc(CSc3ccccc3)nc2c1	5%	-112*	-57%
CNC(=O)COC(=O)c1nc(-n2nc(C)cc2C)ccc1Cl	18%	78	-2%
c1ccc(Cn2ncc3c(NCc4ccco4)ncnc32)cc1	-18%	-105*	-18%
COC(=O)N1CCN(c2ccc(Cl)c(Cl)c2)CC1	-25%	-102*	12%[0.074 µM]
Cc1ccc(-n2c(SCC3CCCCO3)nnc2-c2ccco2)cc1 (configuration not stated)	-1%	33	-3%
COC(=O)COc1ccc(S(=O)(=O)NCc2cccnc2)cc1	6%	?	0%[0.074 µM]
CC(C)(C)c1ccc(NC(=O)CSc2nnc(-c3n[nH]c4ccccc34)o2)cc1	?	4	27%[10 µM]
Cc1ccc(OCc2nc(-c3cccnc3)no2)cc1C	45%[9.22 µM]	.	?
CCOC(=O)C1=C(C)NC(=O)NC1c1ccc(OC(=O)c2ccco2)c(OC)c1 (configuration not stated)	-4%	-16	3%
SMILES	HTT aggregate	PNC assembly inh	HTT ATP protect
O=C(Cc1cn(Cc2cccc(Cl)c2)c2ccccc12)N1CCCC1	13%	-5	-24%[10 µM]
COc1ccc(NC(=O)CSc2ccc(NC(C)=O)cc2)cc1S(=O)(=O)N1CCCCC1	1%	?	-15%[10 µM]
Cc1ccc(S(=O)(=O)N2CCOCC2)cc1C(=O)Nc1c(C)n(C)n(-c2ccccc2)c1=O	-11%	-100*	-3%
C/C(=N\O)C(C)(C)Nc1ccc(Cl)cc1	9%[9.22 µM]	.	6%[10 µM]
O=C(c1ccc(S(=O)(=O)Cc2ccccc2F)c([N+](=O)[O-])c1)N1CCCCCC1	-22%	.	-10%
CN(C)/C(CN1CCOCC1)=C1\N=C(c2ccccc2)OC1=O	-10%	49	-77%
C/C(CC(=O)Nc1cccc(Cl)c1C)=N\NC(=O)Cc1csc(N)n1	20%	.	-8%[10 µM]
C=CCc1ccc(OCC(O)CN2CCC(Cc3ccccc3)CC2)c(OC)c1 (configuration not stated)	13%	-16	-25%
CCCS(=O)(=O)c1c(S(=O)(=O)CCC)c2c3ccccc3ccn2c1C(=O)OC	-17%	-105*	13%[1.9 µM]
CCOc1cccc(=O)c2c(C)n(-c3ccc(C(=O)O)cc3)c(C)c12	27%[9.22 µM]	.	3%[10 µM]
O=C(Nc1ccc(NC(=O)c2ccco2)nc1)c1cccnc1	9%	-100*	-20%[10 µM]
